The values that follow come from the supplement of paper PMC10037445.

Several values for one entry are separate records, joined by “and”; a condition that tells them apart may be missing. Identical values can stand only once. Over roughly 2,900 compounds, “NF-kB SEAP reporter activity, fold change vs agonist alone” has its median near 0.99; the highest 2% begin near 2.6. The list comes from a sample in which the highest values are over-represented; it also holds similar structures and randomly drawn compounds.

The subject of experiment [1] is RAW-Dual. Briefly: NF-kB SEAP reporter activity, fold change vs agonist alone; cytotoxicity flag (confluency mask): not cytotoxic; higher = enhanced NF-kB activity. The method, boiled down:
(§1)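 After 50 nL of library stock was delivered by pin tool to RAW-Dual macrophages (50,000 cells/well, DMEM, 384-well plates), a PRR agonist was added 1 h later and the plates were kept at 37 °C, 5% CO2. Twenty hours later, IRF was read from supernatant by QuantiLuc luminescence and NF-κB by QuantiBlue absorbance at 620 nm. Reporter activity is stated as fold change over agonist-alone wells. Wells with IncuCyte confluency under 70% of agonist controls in both mask sets were counted as cytotoxic.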

Experiment [2] relates to RAW-Dual. In words: NF-kB SEAP reporter activity, fold change vs agonist alone; higher = enhanced NF-kB activity. The method, boiled down: as §1
For experiment [3], the system named is RAW-Dual. Briefly: NF-kB SEAP reporter activity, fold change vs agonist alone; cytotoxicity flag (confluency mask): cytotoxic (confluency <70% of control); higher = enhanced NF-kB activity. Summed up: as §1
Where [4] appears, read: agonist: ODN 1826 (TLR9) 0.5 ug/mL.
Where [5] appears, read: agonist: Pam2CSK4 (TLR2/6) 0.1 ug/mL.
Where [6] appears, read: agonist: Pam3CSK4 (TLR2/1) 0.1 ug/mL.
The mark [7] stands for this setting: library stock concentration (final ~1000-fold dilution): 10 mM, cytotoxicity flag (confluency mask): not cytotoxic, agonist: Imiquimod (TLR7) […].
Setting [8] is: library stock concentration (final ~1000-fold dilution): 10 mM, cytotoxicity flag (confluency mask): not cytotoxic, agonist: MPLA (TLR4) […].
[9] abbreviates: library stock concentration (final ~1000-fold dilution): 10 mM, cytotoxicity flag (confluency mask): cytotoxic (confluency <70% of control), agonist: Imiquimod (TLR7) […].
Where [10] appears, read: library stock concentration (final ~1000-fold dilution): 10 mM, cytotoxicity flag (confluency mask): cytotoxic (confluency <70% of control), agonist: MPLA (TLR4) […].

Take `CCc1ccc(NC(=O)Nc2c[nH]c3ccccc23)cc1` (library stock concentration (final ~1000-fold dilution): 1 mM): the “NF-kB SEAP reporter activity” value in experiment [1] (agonist: LPS (TLR4) 0.1 ug/mL) stood at 0.445; in experiment [1] (setting [4]), 0.702; in experiment [1] (setting [5]), 0.417; in experiment [1] (setting [6]), 0.365.

For `CCc1ccc(NC(=O)Nc2c[nH]c3ccccc23)cc1`, the “NF-kB SEAP reporter activity” value in experiment [2] (library stock concentration (final ~1000-fold dilution): 1 mM, cytotoxicity flag (confluency mask): not cytotoxic, agonist: Imiquimod (TLR7) […]) came to 0.782; in experiment [2] (library stock concentration (final ~1000-fold dilution): 1 mM, cytotoxicity flag (confluency mask): not cytotoxic, agonist: MPLA (TLR4) […]), 0.736.

For the compound `CN(C(=O)n1cnc(-c2ccc[n+]([O-])c2)c1)C1CCCCC1`, the “NF-kB SEAP reporter activity” value was 0.995 in experiment [2] (setting [7]) and 1.03 in experiment [2] (setting [8]).

As for `CN(C(=O)n1cnc(-c2ccc[n+]([O-])c2)c1)C1CCCCC1` (library stock concentration (final ~1000-fold dilution): 10 mM), the “NF-kB SEAP reporter activity” value in experiment [1] (agonist: LPS (TLR4) 0.1 ug/mL) amounted to 1.04; in experiment [1] (setting [4]) it was 0.925; in experiment [1] (setting [5]), 0.966; in experiment [1] (setting [6]), 1.01.

Turning to `CC(=O)Oc1cc2c(cc1Cl)C(c1ccccc1C(=O)O)c1cc(Cl)c(OC(C)=O)cc1O2` (library stock concentration (final ~1000-fold dilution): 10 mM), the “NF-kB SEAP reporter activity” value in experiment [1] (agonist: LPS (TLR4) 0.1 ug/mL) was 1.48; in experiment [1] (setting [4]), 1.24; in experiment [1] (setting [5]) it was 1.12; in experiment [1] (setting [6]), 1.05.

Consider `CC(=O)Oc1cc2c(cc1Cl)C(c1ccccc1C(=O)O)c1cc(Cl)c(OC(C)=O)cc1O2`, for which the “NF-kB SEAP reporter activity” value in experiment [2] (setting [7]) was determined as 1.04; in experiment [2] (setting [8]), 1.41.

As for `COc1cc(C2CC(c3ccccc3)=NN2C(N)=S)cc(OC)c1OC` (centres undefined) (library stock concentration (final ~1000-fold dilution): 10 mM), the “NF-kB SEAP reporter activity” value in experiment [1] (agonist: LPS (TLR4) 0.1 ug/mL) is 1.16; in experiment [1] (setting [4]), 1.25; in experiment [1] (setting [5]) it was 0.997; in experiment [1] (setting [6]), 1.13.

Turning to `COc1cc(C2CC(c3ccccc3)=NN2C(N)=S)cc(OC)c1OC` (centres undefined), the “NF-kB SEAP reporter activity” value in experiment [2] (setting [7]) was 1.58; in experiment [2] (setting [8]), 1.29.

For `O=C(c1ccc(C(=O)N2CCC(N3CCCC3)CC2)c(Nc2ccccc2)c1)N1CCC(N2CCCC2)CC1` (library stock concentration (final ~1000-fold dilution): 10 mM), the “NF-kB SEAP reporter activity” value worked out at 0.933 in experiment [1] (agonist: LPS (TLR4) 0.1 ug/mL), 0.944 in experiment [1] (setting [4]), 1.04 in experiment [1] (setting [5]) and 1.33 in experiment [1] (setting [6]).

On to `COc1cc(N2CCC(N)CC2)ccc1Nc1ncc(Cl)c(-c2c[nH]c3ccccc23)n1` (library stock concentration (final ~1000-fold dilution): 10 mM), for which the “NF-kB SEAP reporter activity” value is 0.166 in experiment [3] (agonist: LPS (TLR4) 0.1 ug/mL), 0.19 in experiment [3] (setting [4]), 0.0626 in experiment [3] (setting [5]) and 0.118 in experiment [3] (setting [6]).

In the case of `COc1cc(C(=O)N2CCC(N3CCN(C)CC3)CC2)ccc1Nc1ncc2c(n1)N(C)c1ccccc1C(=O)N2C`, the “NF-kB SEAP reporter activity” value in experiment [2] (setting [7]) is 1.48; in experiment [2] (setting [8]), 2.66.

For the compound `COc1cc(C(=O)N2CCC(N3CCN(C)CC3)CC2)ccc1Nc1ncc2c(n1)N(C)c1ccccc1C(=O)N2C` (library stock concentration (final ~1000-fold dilution): 10 mM), the “NF-kB SEAP reporter activity” value in experiment [1] (agonist: LPS (TLR4) 0.1 ug/mL) was determined as 3.59; in experiment [1] (setting [4]) it was 0.264; in experiment [1] (setting [5]), 1.02; in experiment [1] (setting [6]) it was 2.01.

For `CCOc1cc(C(=O)N2CCC(N3CCN(C)CC3)CC2)ccc1Nc1ncc2c(n1)N(C1CCCC1)c1ccccc1C(=O)N2C`, the “NF-kB SEAP reporter activity” value was 1.44 in experiment [2] (setting [9]) and 2.71 in experiment [2] (setting [10]).

For `COc1cc(N2CCN(C)CC2)ccc1Nc1ncc2c(n1)N(C)c1ccccc1C(=O)N2`, the “NF-kB SEAP reporter activity” value is 0.928 in experiment [2] (setting [7]) and 1.03 in experiment [2] (setting [8]).

On to `O=C(c1ccc(Nc2nccc(-c3cc4ccccc4s3)n2)cc1)N1CCC(N2CCCC2)CC1` (library stock concentration (final ~1000-fold dilution): 10 mM), for which the “NF-kB SEAP reporter activity” value in experiment [3] (agonist: LPS (TLR4) 0.1 ug/mL) is 0.302 and 0.283; in experiment [3] (setting [4]), 0.179 and 0.19; in experiment [3] (setting [5]), 0.0736 and 0.0841; in experiment [3] (setting [6]), 0.128 and 0.186.

`CCOc1cc(N2CCC(O)CC2)ccc1Nc1ncc2c(n1)N(C)c1ccccc1C(=O)N2C`: the “NF-kB SEAP reporter activity” value in experiment [2] (setting [7]) stood at 1.23; in experiment [2] (setting [8]), 1.91.

Take `COc1cc(N2CCN(C)CC2)ccc1Nc1ncc2c(n1)N(C)c1ccccc1C(=O)N2` (library stock concentration (final ~1000-fold dilution): 10 mM): the “NF-kB SEAP reporter activity” value amounted to 0.966 in experiment [1] (agonist: LPS (TLR4) 0.1 ug/mL), 0.514 in experiment [1] (setting [4]), 1.08 in experiment [1] (setting [5]) and 1.61 in experiment [1] (setting [6]).

Consider `CCOc1cc(N2CCC(O)CC2)ccc1Nc1ncc2c(n1)N(C)c1ccccc1C(=O)N2C` (library stock concentration (final ~1000-fold dilution): 10 mM), for which the “NF-kB SEAP reporter activity” value in experiment [1] (agonist: LPS (TLR4) 0.1 ug/mL) is 3.72; in experiment [1] (setting [4]), 1.57; in experiment [1] (setting [5]), 1; in experiment [1] (setting [6]) it was 1.48.

For the compound `COc1cc(N2CCC(N)CC2)ccc1Nc1ncc(Cl)c(-c2c[nH]c3ccccc23)n1`, the results for the “NF-kB SEAP reporter activity” value in experiment [2] (setting [9]) and in experiment [2] (setting [10]) were 0.251 and 0.226, respectively.

As to `O=C(c1ccc(C(=O)N2CCC(N3CCCC3)CC2)c(Nc2ccccc2)c1)N1CCC(N2CCCC2)CC1`, the “NF-kB SEAP reporter activity” value turned out to be 0.917 in experiment [2] (setting [7]) and 1.12 in experiment [2] (setting [8]).

Take `CCOc1cc(C(=O)N2CCC(N3CCN(C)CC3)CC2)ccc1Nc1ncc2c(n1)N(C1CCCC1)c1ccccc1C(=O)N2C` (library stock concentration (final ~1000-fold dilution): 10 mM): the “NF-kB SEAP reporter activity” value in experiment [3] (agonist: LPS (TLR4) 0.1 ug/mL) was determined as 5.49; in experiment [3] (setting [4]), 1.31; in experiment [3] (setting [5]), 1.36; in experiment [3] (setting [6]), 3.42.

As to `CC1OC(=O)C(C)C1CC(O)C(C)(O)C1CCC2(O)C3=CC(=O)C4CC(O)C(O)CC4(C)C3CCC12C` (centres undefined), the “NF-kB SEAP reporter activity” value in experiment [2] (setting [7]) worked out at 1.02; in experiment [2] (setting [8]), 1.05.

In the case of `CC1OC(=O)C(C)C1CC(O)C(C)(O)C1CCC2(O)C3=CC(=O)C4CC(O)C(O)CC4(C)C3CCC12C` (centres undefined) (library stock concentration (final ~1000-fold dilution): 10 mM), the “NF-kB SEAP reporter activity” value in experiment [1] (agonist: LPS (TLR4) 0.1 ug/mL) turned out to be 1.18; in experiment [1] (setting [4]) it was 1.02; in experiment [1] (setting [5]), 1.16; in experiment [1] (setting [6]), 1.23.

On to `CCOc1cc(N)c([N+](=O)[O-])cc1C(=O)NC1CCN(CC2CC=CCC2)CC1.O=C(O)C(O)C(O)C(=O)O` (centres undefined) (library stock concentration (final ~1000-fold dilution): 10 mM), for which the “NF-kB SEAP reporter activity” value in experiment [1] (agonist: LPS (TLR4) 0.1 ug/mL) amounted to 1.38; in experiment [1] (setting [4]) it was 0.18; in experiment [1] (setting [5]), 0.898; in experiment [1] (setting [6]), 0.739.
